Experimental findings from PubChem BioAssay (NCI) are described below.

The panel holds about 83,000 compounds, 20% with a hit somewhere; the sample as a whole holds those more often.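 Plates (96-well) were seeded with cells, treated with compound at one concentration, and incubated for 48 hours before percent growth was determined.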 A number with no mark means an inactive call. Active and inactive are the calls of the source. Rule for the calls: active = growth percent below 10; inactive = the rest.

What all share (assay): NCI-60 one-dose screen, 48 h (100 = growth as untreated, 0 = no growth, -100 = all killed)
One test relates to SR leukemia. As to conditions: 10 µM unless noted.
The next test relates to RPMI-8226 leukemia. As to conditions: 10 µM unless noted.
A further test relates to OVCAR-8 ovarian. To be noted: 10 µM unless noted.
The subject of the next test is OVCAR-5 ovarian. To be noted: 10 µM unless noted.
In a further test the test system is SK-OV-3 ovarian. To be noted: 10 µM unless noted.
The subject of another test is IGROV1 ovarian. To be noted: 10 µM unless noted.
Another test has as its system OVCAR-3 ovarian. To be noted: 10 µM unless noted.
The subject of a further test is HS 578T breast. As to conditions: 10 µM.
Another test concerns NCI/ADR-RES ovarian. As to conditions: 10 µM unless noted.
In the next test the test system is T-47D breast. To be noted: 10 µM unless noted.
A further test deals with BT-549 breast. To be noted: 10 µM unless noted.
A further test has as its system MDA-MB-435 melanoma. As to conditions: 10 µM unless noted.
Another test has as its system MCF7 breast. To be noted: 10 µM unless noted.
In another test the test system is HCT-116 colon. To be noted: 10 µM unless noted.
The next test relates to HCC-2998 colon. As to conditions: 10 µM unless noted.
The test system of a further test is KM12 colon. As to conditions: 10 µM unless noted.
A further test relates to OVCAR-4 ovarian. To be noted: 10 µM unless noted.
Another test concerns SW-620 colon. To be noted: 10 µM unless noted.

On to `OC(c1cc2c(Cl)cc(Cl)cc2c2cc(C(F)(F)F)ccc12)C1CCCCN1` (stereo not given), for which the growth is -63.5% (active) with SR leukemia; -44.8% (active) in the test on RPMI-8226 leukemia; -61% (active) with OVCAR-8 ovarian; -78.5% (active) in the test with OVCAR-5 ovarian; -18.3% (active) in the test with SK-OV-3 ovarian; -67.9% (active) in the test on IGROV1 ovarian. Besides, the growth was -86% (active) in the test with OVCAR-3 ovarian; -56.1% (active) in the test on HS 578T breast; -60.4% (active) with NCI/ADR-RES ovarian; -78.5% (active) with T-47D breast; 50.4% in the test with BT-549 breast; -65.5% (active) in the test with MDA-MB-435 melanoma. The growth was -75.7% (active) in the test with MCF7 breast, -85.9% (active) with HCT-116 colon, -73.5% (active) in the test with HCC-2998 colon and -84.6% (active) in the test on KM12 colon.

As to `CCOC(=O)c1sc2nc(-c3cc4ccccc4o3)cc(-c3ccc(Cl)cc3)c2c1N`, the growth in the test with SR leukemia is 71.6%; in the test on RPMI-8226 leukemia it was 42.4%; in the test with OVCAR-8 ovarian, 112%; in the test on OVCAR-4 ovarian, 101%; in the test on SK-OV-3 ovarian, 104%; with IGROV1 ovarian, 81.2%. Also, the growth was 103% in the test with OVCAR-3 ovarian; 91.9% in the test with HS 578T breast; 112% in the test on NCI/ADR-RES ovarian; 103% in the test with T-47D breast; 148% with BT-549 breast; 222% in the test on MDA-MB-435 melanoma. Further, the growth with SW-620 colon is 96.8%; in the test on MCF7 breast it was 110%; in the test with HCT-116 colon it was 105%; in the test on HCC-2998 colon, 109%; with KM12 colon, 99.7%.

With `CC(=O)c1ccc(Nc2nc(Cl)nc(Oc3c(Cl)cccc3Cl)n2)cc1`, the growth with SR leukemia was 82.3%; with RPMI-8226 leukemia, 70%; in the test with OVCAR-8 ovarian, 92.5%; in the test on OVCAR-5 ovarian, 105%; in the test on SK-OV-3 ovarian it was 100%; with IGROV1 ovarian, 89.1%. The growth is 90.9% in the test on OVCAR-3 ovarian; 74.3% in the test on HS 578T breast; 93.6% in the test on NCI/ADR-RES ovarian; 79.8% with T-47D breast; 84.7% in the test on BT-549 breast; 89.9% in the test with MDA-MB-435 melanoma. Moreover, the growth in the test on MCF7 breast was 74.9%; with HCT-116 colon, 84.9%; in the test on HCC-2998 colon it was 106%; in the test with KM12 colon it was 98%.

Regarding `CCN(CC)Cc1cc(Nc2ccnc3cc(Cl)ccc23)cc(-c2ccc(Cl)cc2)c1O`, the growth in the test on SR leukemia is -22.7% (active); in the test with RPMI-8226 leukemia, 6% (active); with OVCAR-8 ovarian, 9.58% (active); in the test on OVCAR-5 ovarian it was 54.2%; with SK-OV-3 ovarian it was 48.1%; in the test with IGROV1 ovarian, -6.07% (active). The growth with OVCAR-3 ovarian is -44.1% (active); in the test on HS 578T breast it was -33.5% (active); with NCI/ADR-RES ovarian, 19.9%; with T-47D breast, 50.9%; in the test on BT-549 breast it was 25.4%; with MDA-MB-435 melanoma, 35.4%. In addition, the growth in the test with SW-620 colon is 12.3%; with HCT-116 colon, 43.4%; in the test with HCC-2998 colon, 64.3%; in the test with KM12 colon, 34.5%.

For the compound `CCCC(CCC)NCC(O)c1cc(-c2ccc(C(F)(F)F)cc2)nc(C(F)(F)F)c1` (stereo not given), the growth in the test on SR leukemia was -61.4% (active); in the test with RPMI-8226 leukemia it was -37.7% (active); in the test on OVCAR-8 ovarian it was -62.8% (active); in the test with OVCAR-5 ovarian it was -37.9% (active); in the test on SK-OV-3 ovarian, 52.3%; in the test on IGROV1 ovarian, -22.9% (active). Further, the growth in the test with OVCAR-3 ovarian was -83.1% (active); with HS 578T breast, -45.5% (active); in the test on NCI/ADR-RES ovarian, -53.9% (active); in the test on BT-549 breast, 48.2%; with MDA-MB-435 melanoma, -48.1% (active); in the test with MCF7 breast it was -85.1% (active). Further, the growth with HCT-116 colon is -70.8% (active); in the test on KM12 colon, -85.4% (active).

As to `CC(C)c1ccc(Cn2ccc3c4c(N)nc(NC5CC5)nc4ccc32)cc1`, the growth in the test with SR leukemia was -45.8% (active); in the test on RPMI-8226 leukemia, -54.7% (active); in the test on OVCAR-8 ovarian it was -77.8% (active); in the test on OVCAR-4 ovarian it was -37.4% (active); with SK-OV-3 ovarian, -87.2% (active); in the test on IGROV1 ovarian, -87.4% (active). Moreover, the growth in the test on OVCAR-3 ovarian is -87.6% (active); in the test on HS 578T breast it was -57.1% (active); in the test with NCI/ADR-RES ovarian it was -74.4% (active); in the test with T-47D breast, -54.8% (active); in the test on BT-549 breast, -71.2% (active); with MDA-MB-435 melanoma, -97% (active). Also, the growth was -82.6% (active) in the test with SW-620 colon; -82% (active) in the test on MCF7 breast; -82.8% (active) with HCT-116 colon; -78.6% (active) with HCC-2998 colon; -79.2% (active) in the test with KM12 colon.

Take `FC1(F)CCN(Cc2c[nH]c3cc(Cl)ccc23)C[C@H]1CCc1ccccc1`: the growth was 51.6% in the test on SR leukemia; 34% in the test with RPMI-8226 leukemia; 47.7% in the test with OVCAR-8 ovarian; 56.7% in the test on OVCAR-4 ovarian; 84% with SK-OV-3 ovarian; 40.8% with IGROV1 ovarian. For the same compound, the growth in the test on OVCAR-3 ovarian was 54.6%; in the test with HS 578T breast, 56.6%; in the test on NCI/ADR-RES ovarian, 37.2%; with T-47D breast, 45.2%; in the test with BT-549 breast, 56%; in the test on MDA-MB-435 melanoma, 59.3%. Moreover, the growth with SW-620 colon is 38.8%; in the test on MCF7 breast it was 41.2%; in the test on HCT-116 colon, 22.8%; in the test with HCC-2998 colon it was 95.3%; in the test on KM12 colon, 60.8%.

Consider `Cc1c(O)c(=O)n(-c2ccccc2)n1C`, for which the growth is 91.4% with SR leukemia; 104% in the test with RPMI-8226 leukemia; 109% with OVCAR-8 ovarian; 87.2% in the test on OVCAR-5 ovarian; 105% in the test on SK-OV-3 ovarian; 117% in the test on IGROV1 ovarian. Further, the growth was 108% with OVCAR-3 ovarian; 127% in the test with HS 578T breast; 105% in the test with NCI/ADR-RES ovarian; 99.5% in the test on T-47D breast; 109% in the test on BT-549 breast; 109% in the test with MDA-MB-435 melanoma. Further, the growth in the test with SW-620 colon is 114%; with MCF7 breast, 101%; in the test on HCT-116 colon, 109%; in the test on HCC-2998 colon, 97.3%; with KM12 colon, 105%.

As to `CNC(=O)c1ccccc1Sc1ccc2c(/C=C/c3ccccn3)n[nH]c2c1`, the growth is 10.4% in the test on SR leukemia; 25.2% in the test on RPMI-8226 leukemia; 28.4% in the test with OVCAR-8 ovarian; 41.4% in the test with OVCAR-5 ovarian; 44.5% with SK-OV-3 ovarian; 23.1% with IGROV1 ovarian. Further, the growth in the test on OVCAR-3 ovarian is 52.7%; in the test on T-47D breast it was -12.4% (active); in the test on BT-549 breast, 16.2%; with MDA-MB-435 melanoma, 39%; with SW-620 colon, 17.8%; in the test with MCF7 breast it was 35.2%. Besides, the growth with HCT-116 colon was 29.9%; with HCC-2998 colon, 68.9%; in the test with KM12 colon, 17.2%.
